{"source": "PubChem BioAssay (Tox21)", "note": "Calls of active or inactive are those of the source. Calls follow the shape of the dose curve; as a rule, active = well fitted curve in the direction sought with a large enough effect in the repeat runs; inconclusive = weak or mixed curves; inactive = flat fitted curve, though single readings scatter."}
{"assay": "qHTS assay to test for compound auto fluorescence at 590 nm (red) in HEK293 cell free culture (AID 720683)", "settings": "cell-free medium autofluorescence, Ex540/Em590 red; series mostly up to 91.3 µM", "source_text": "U.S. Tox21 Program National Center for Advancing Translational Sciences [NCATS] NIH Chemical Genomics Center [NCGC] U.S. Environmental Protection Agency [EPA] National Institutes of Environmental Health Sciences [NIEHS] National Toxicology Program [NTP] U.S. Food and Drug Administration [FDA] Tox21 Assay Overview: Compound auto fluorescence often interferes with screening of the compound library against various biological targets and signaling pathways. Some of these compounds may have fluorophoric properties. Such properties may interfere with the assay outputs resulting in false positives and/or negatives. To decrease such complications and ensure the compound activities are relevant in terms of biological response, the Tox21 10K compound library was screened for auto fluorescence. From the fluorophores used as reporter signals in our screening assays, the auto fluorescence equivalencies of compounds against three fluorophores have been evaluated: Triamterene, Fluorescein and Rose Bengal sodium for blue, green and red fluorescence, respectively. The fluorescence intensities were measured using Excitation/Emission wavelengths at 405/460nm, 485/535nm and 540/590nm for blue, green and red labels, respectively. This assay includes the red fluorescence data.\nTox21 Assay Protocol Summary: 5 uL of culture medium (DMEM containing 10% FBS) per well was dispensed into black wall/clear bottom 1536-well plates using a Multidrop Combi Dispenser (ThermoFisher Scientific, Waltham, MA). After 23 nL compound or DMSO vehicle was transferred into assay plate by a pintool work station (Kalypsys, San Diego, CA), fluorescence intensities in the assay plates were measured by an Envision (PerkinElmer, Shelton, CT) plate reader using three labels for measuring blue, green and red fluorescence at […] 460, 535 and 590nm respectively."}
{"compound": "COc1cc2c(cc1OC)[C@@]13CCN4CC5=CCO[C@H]6CC(=O)N2[C@H]1[C@H]6[C@H]5C[C@H]43", "outcome": "inactive"}
{"compound": "O=C(O)c1ccc2[nH]cc(CCCCN3CC=C(c4ccccc4)CC3)c2c1", "outcome": "inactive"}
{"compound": "CC1(C)COP(Oc2ccccc2)OC1", "outcome": "inactive"}
{"compound": "COc1cc(OC)nc(Oc2cccc(Oc3nc(OC)cc(OC)n3)c2C(=O)O)n1", "outcome": "inactive"}
{"compound": "COP(=S)(OC)Oc1ccc(S(N)(=O)=O)cc1", "outcome": "inactive"}
{"compound": "CCCSC(=O)Cl", "outcome": "inactive"}
{"compound": "O=C(Oc1ccc(Br)cc1)N1CCN2CCC1CC2", "outcome": "inactive"}
{"compound": "C[C@]1(O)CC[C@H]2[C@@H]3CCC4=CC(=O)CC[C@]4(C)[C@@]3(F)[C@@H](O)C[C@@]21C", "outcome": "inactive"}
{"compound": "CCCCOC(=O)c1ccccc1C(=O)O", "outcome": "inactive"}
{"compound": "ClC(Cl)Br", "outcome": "inactive"}
{"compound": "ClC(Br)Br", "outcome": "inactive"}
{"compound": "Cc1cnc[nH]1", "outcome": "inactive"}
{"compound": "C=CCC1=C(C)[C@@H](OC(=O)[C@@H]2[C@@H](C=C(C)C)C2(C)C)CC1=O", "outcome": "inactive"}
{"compound": "CCCCN(CCCCO)N=O", "outcome": "inactive"}
{"compound": "CCOc1nc(C(Cl)(Cl)Cl)ns1", "outcome": "inactive"}
{"compound": "Nc1c(Br)cc([N+](=O)[O-])cc1[N+](=O)[O-]", "outcome": "inactive"}
{"compound": "CN1CCC(O)(c2ccc(F)cc2)C(C(=O)c2ccc(F)cc2)C1", "note": "(stereo not given)", "outcome": "inactive"}
{"compound": "OCCBr", "outcome": "inactive"}
{"compound": "Nc1ccccc1Cl", "outcome": "inactive"}
{"compound": "CCC(=O)c1ccccc1", "outcome": "inactive"}
{"compound": "CC(C)CC(N(C)C)C1(c2ccc(Cl)cc2)CCC1", "note": "(stereo not given)", "outcome": "inactive"}
{"compound": "COc1ncc(F)c2nc(S(=O)(=O)Nc3c(F)cccc3F)nn12", "outcome": "inactive"}
{"compound": "CCSC(=O)N(CC)C1CCCCC1", "outcome": "inactive"}
{"compound": "O=C(Nc1ccccc1)c1ccccc1I", "outcome": "inactive"}
{"compound": "C#C[C@]1(O)C=C[C@H]2[C@@H]3CCC4=CC(=O)CC[C@@H]4[C@H]3CC[C@@]21CC", "outcome": "inactive"}
{"compound": "O=[N+]([O-])c1cccc2c([N+](=O)[O-])cccc12", "outcome": "inactive"}
{"compound": "Cc1ncc(CNC(=O)N(CCCl)N=O)c(N)n1", "outcome": "inactive"}
{"compound": "O=C1OC(c2ccc(O)c(S(=O)(=O)O)c2)(c2ccc(O)c(S(=O)(=O)O)c2)c2c(Br)c(Br)c(Br)c(Br)c21", "outcome": "inactive"}
{"compound": "CNC(=O)Oc1ccccc1C1OCCO1", "outcome": "inactive"}
{"compound": "Cc1cc(C)c(C(=O)P(=O)(C(=O)c2c(C)cc(C)cc2C)c2ccccc2)c(C)c1", "outcome": "inactive"}
{"compound": "CCOC(=O)CP(=O)(OCC)OCC", "outcome": "inactive"}
{"compound": "[Cl][Sn]([Cl])([Cl])[Cl]", "outcome": "inactive"}
{"compound": "CCCCC(=O)Cl", "outcome": "inactive"}
{"compound": "CN1CCN(C(=O)O[C@H]2c3nccnc3C(=O)N2c2ccc(Cl)cn2)CC1", "outcome": "inactive"}
{"compound": "CCCSP(=S)(OCC)Oc1ccc(Cl)cc1Cl", "note": "(stereo not given)", "outcome": "inactive"}
{"compound": "CN1C(=S)CN=C(c2ccccc2)c2cc(Cl)ccc21", "outcome": "inactive"}
{"compound": "CC1CCC(=O)O1", "note": "(stereo not given)", "outcome": "inactive"}
{"compound": "O=C1c2ccccc2C(=O)c2ccccc21", "outcome": "inactive"}
{"compound": "[O]=[Cd]", "outcome": "inactive"}
{"compound": "CCCCc1ccc(O)cc1", "outcome": "inactive"}
